The panel holds about 83,000 compounds, 20% with a hit somewhere; the sample as a whole holds those more often.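 Activity criterion: percent growth below 10, measured after cells in 96-well plates were exposed to a single compound concentration for 48 hours.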 Unmarked numbers belong to inactive results. Active and inactive are the calls of the source.
Legend:
Assay in all cases: NCI-60 one-dose screen, 48 h (100 = growth as untreated, 0 = no growth, -100 = all killed)
Conditions in all cases: 10 µM unless noted
DU-145 prostate = system: DU-145 prostate
K-562 leukemia = system: K-562 leukemia
MALME-3M melanoma = system: MALME-3M melanoma
MDA-MB-231 breast = system: MDA-MB-231 breast
RXF 393 renal = system: RXF 393 renal
SF-268 CNS = system: SF-268 CNS
SF-295 CNS = system: SF-295 CNS
SF-539 CNS = system: SF-539 CNS
UACC-257 melanoma = system: UACC-257 melanoma
M14 melanoma = system: M14 melanoma

Structure (SMILES) | growth (DU-145 prostate) | growth (K-562 leukemia) | growth (MALME-3M melanoma) | growth (MDA-MB-231 breast) | growth (RXF 393 renal) | growth (SF-268 CNS) | growth (SF-295 CNS) | growth (SF-539 CNS) | growth (UACC-257 melanoma) | growth (M14 melanoma)
O=C1c2ccccc2-c2nnc(-c3ccc(Br)cc3)cc21 | 55.8% | 16.5% | -3.82% (active) | 14.1% | 33.7% | 59.3% | 13.6% | 56.7% | 52.6% | 37.2%
O=C1/C(=C/c2ccc(Oc3ccccc3)cc2)N=C(c2ccccc2)N1CCc1cccs1 | 98% | 84% | 86.1% | 79.8% | 92.1% | 80.8% | 82.9% | 104% | 99.1% | 58.7%
CCCCCCCCCCCCSC1=CC(=O)C=CC1=O | 111% | 75% | 102% | 97.2% | 78% | 44.6% | 51.8% | 27.7% | 73.2% | 89.5%
CCOc1ccc(-c2cnnn2-c2nonc2-n2cccc2)cc1 | -9.36% (active) | 5.54% (active) | 52.6% | 4.16% (active) | -30.1% (active) | 50.7% | 8.24% (active) | -19.5% (active) | 65% | 9.7% (active)
COc1cccc(C2C3=C(COC3=O)N(CCO)c3cc4c(cc32)CCC4)c1 (stereo unspecified) | -26.5% (active) | 15.8% | 57.3% | -12% (active) | -3.06% (active) | 22.6% | -27.5% (active) | -17.9% (active) | 31.5% | -13.7% (active)
O=C1/C(=C/c2ccc([N+](=O)[O-])cc2)Oc2ccc(O)cc21 | 103% | 41.7% | 91.8% | 89% | 92.6% | 89.9% | 68.2% | 86.4% | 67.3% | 97.8%
COc1cc(-c2nc3ccccc3o2)cc(CN2CCN(c3ccccc3)CC2)c1O | 71.8% | 40.1% | 63% | 69.3% | 107% | 83.3% | 36.2% | 94.7% | 86.7% | 52.5%
CC1(C)N=C(N)N=C(N)N1c1cccc(OCCOc2cccc([N+](=O)[O-])c2)c1 | 45.1% | 17.9% | 48.2% | 65% | 73.2% | 22.9% | 68.1% | 26.1% | 48.3% | 64.1%
COc1ccc(-c2nc3sc(C)cn3c2/C=C/C(=O)c2cc(OC)c(OC)c(OC)c2)cc1 | 82.2% | 75.6% | 39.3% | 39.5% | 84.5% | 73.4% | 51.3% | 77.6% | 50.8% | 43%
COc1nc2c(cc1S(=O)(=O)c1ccccc1)CCc1c-2cnn1-c1ccccc1Cl | 90.8% | 54.3% | 97.4% | 70.2% | 52.6% | 74.1% | 63% | 60.5% | 72.6% | 68.9%
CN(C)c1ccc(/C=C(\C#N)c2cc3ccccc3n2C)cc1 | 10.9% | 7.77% (active) | 56.9% | 20.1% | 10.5% | 47.5% | 7.63% (active) | -12.5% (active) | 68.9% | 8.17% (active)
COc1ccc(/C=C2\CN(Cc3cn(CCCNc4ccnc5cc(Cl)ccc45)nn3)C/C(=C\c3ccc(OC)c(OC)c3)C2=O)cc1OC | 11.7% | 4.56% (active) | 17.8% | -10.2% (active) | -95.1% (active) | -4.95% (active) | -55.9% (active) | 6.69% (active) | 45.3% | -21.5% (active)
CC(C)(C)[Si](C)(C)OC1[C@@H](COC(N)=O)O[C@@H](n2cnc3c(N)ncnc32)[C@H]1O[Si](C)(C)C(C)(C)C (stereo partly specified) | 75.1% | 7.16% (active) | 111% | 100% | 106% | 79.8% | 118% | 97.4% | – | 98.8%
CC[Si](CC)(CC)OC1[C@@H](O[Si](CC)(CC)CC)[C@@H](CNC(=O)NC)O[C@H]1n1cnc2c(NC(=O)Nc3ccccc3)ncnc21 (stereo partly specified) | 89.3% | 15.9% | 63.2% | 97.4% | 116% | 67.5% | 59% | 99% | – | 99.9%
O=c1oc2ccccc2cc1-c1csc(N/N=C/c2cc3ccccc3nc2Cl)n1 | 87.6% | 108% | 103% | 79.1% | 111% | 106% | 97.8% | 96.1% | 115% | 115%
O=c1nc(NO)[nH]c(=O)n1Cc1ccccc1 | 115% | 108% | 100% | 123% | 94.8% | 106% | 93.7% | 98.7% | – | 106%
O=C1Nc2ccc(Cl)cc2/C1=N/N=C(c1ccccc1)c1ccccc1 | 103% | 93.3% | 87.9% | 75.6% | 109% | 97.8% | 92.6% | 97% | 98.5% | 102%
COc1cc(-c2ccc3cc(OC)c(OC)c(OC)c3c2)cc(OC)c1OC | 95.9% | 24.9% | 68.1% | 65.4% | 71.4% | 77.4% | 43.8% | 79.3% | 75.3% | 51.4%
CCCCCn1c(=N)n(CC(O)COc2cccc(C)c2)c2ccccc21 (stereo unspecified) | 10.4% | 6.52% (active) | -6.7% (active) | 22.8% | 15.5% | 25.6% | -27.4% (active) | -14.7% (active) | -19.6% (active) | 15.9%
COc1cc(/C=C2\C(=O)N(c3c(Cl)cccc3Cl)c3ccccc32)cc(OC)c1O | 36.8% | 8.62% (active) | 133% | 72.4% | 90.4% | 40.9% | 8.15% (active) | 45.1% | 46.1% | 39.2%
Cc1nc2cc(Nc3nc(Nc4ccc(F)cc4)nc(-c4ccc(Cl)cc4)n3)ccc2n1Cc1ccccc1 | 81.4% | 33.6% | 72.5% | 66% | 68.5% | 54.9% | 90.4% | 92.6% | 68.9% | 58.3%
CCC(C)Oc1cc(/C=N/NC(=O)c2cnn3c2NC(c2ccccc2)C3)ccc1OC (stereo unspecified) | 45.6% | 15.8% | 58.4% | 39.4% | 21% | 44.7% | 18.7% | 9.65% (active) | 55.5% | 34%
COc1ccc(Cn2c(Br)c3c(c2-c2cc(OC)c(OC)c(OC)c2)CCc2sc(N)nc2-3)cc1 | 12.4% | 4.43% (active) | 47.7% | 12.6% | -0.407% (active) | 44.3% | 43.7% | -13.5% (active) | 57.5% | 12%
CC(C)(C)[Si](C)(C)OC1[C@@H](COC(=O)NC(=O)CCl)O[C@@H](n2cnc3c(N)ncnc32)[C@H]1O[Si](C)(C)C(C)(C)C (stereo partly specified) | 46.2% | -37.6% (active) | -57% (active) | 35.7% | 64% | -19.6% (active) | 45.7% | 89.8% | – | 18.4%
O=c1onc(-c2ccccc2)c2ccccc12 | 113% | 105% | 121% | 97% | 90.5% | 113% | 101% | 122% | 120% | 118%
COc1ccc(Sc2ccc3[nH]c(=O)nc(N)c3c2)cc1 | 108% | 100% | 102% | 91.5% | 101% | 107% | 106% | 105% | 92% | 105%
Cc1oc2c(c1C(=O)N1CC[C@@H](N)C1)C(=O)c1c(c(O)c3ccccc3c1O)C2=O | 24% | 3.82% (active) | 53.2% | 35.2% | 48.9% | 16% | 29.9% | 46.9% | 74.8% | 38.8%

— PubChem BioAssay (NCI)
